Hits are enriched below; roughly 7.8% of the tested compounds scored in any of these assays.
MITF inh – inhibitors of MITF, primary screen, MITF inhibitor project, cell-based, luminescence | TRPM1 promoter luciferase, 24 h | inhibition, % (concentration not given with the values) | AID 2240, 2010 | actives 0.28% (n = 37,000); in the data active = inhibition above about 85%; inconclusive = no clear call, values can overlap the other calls; inactive = below about 68%;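 note: human melanocyte line stably carrying TRPM1 promoter luciferase reporter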
NOMO-1 viab – NOMO-1 AML cell viability reduction, primary screen, STK33 inhibitor project, CellTiter-Glo luminescence; NOMO-1 AML viability, 72 h; inhibition, % (concentration not given with the values); actives 7.5% (n = 37,000); AID 2330, 2010; in the data active = inhibition above about 80%; inconclusive = no clear call, values can overlap the other calls
Hedgehog inh – Hedgehog pathway signaling inhibitors, primary screen, luminescence, Shh-LIGHT2 cells, Gli-luciferase; Shh-LIGHT2 Gli-luciferase reporter, 30 h; inhibition, % (no concentration beside the values); actives 2.1% (n = 22,000);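 active = mean inhibition across valid replicates above about 65%, limit read from the data; inconclusive = mean under the limit, yet half or more replicates past it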;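 note: pathway switched on by Shh-conditioned medium diluted 1 in 25 in low serum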
Large screens that a line does not name were inactive.

C[C@@H]1CN([C@H](C)CO)C(=O)c2cccc(NC(=O)c3nc4ccccc4s3)c2O[C@H]1CN(C)Cc1ccc(C(F)(F)F)cc1	NOMO-1 viab 100.6
C[C@H]1CN([C@@H](C)CO)C(=O)c2cc(NC(=O)C3CCCCC3)ccc2O[C@@H]1CN(C)Cc1ccncc1	none (no result: Hedgehog inh)
C[C@H]1CN([C@@H](C)CO)C(=O)c2cccc(NC(=O)c3nc4ccccc4s3)c2O[C@@H]1CN(C)S(=O)(=O)c1ccccc1	Hedgehog inh inconclusive
C[C@H]1CN([C@@H](C)CO)C(=O)Cc2cc(NC(=O)NC3CCCCC3)ccc2O[C@H]1CN(C)S(=O)(=O)c1ccc(Cl)cc1	NOMO-1 viab 128
CC(C)NC(=O)Nc1ccc2c(c1)CC(=O)N([C@H](C)CO)C[C@@H](C)[C@H](CN(C)Cc1ccc(C(F)(F)F)cc1)O2	none
CC(C)c1ccc(C2C(C#N)=C(N)C(C#N)(C#N)C3=CCN(C)CC32)cc1 (configuration not stated)	NOMO-1 viab 105.4, Hedgehog inh 74.1
C=C1C(=O)O[C@H]2C1[C@H](OC(=O)/C(C)=C/CO)C/C(C)=C\CC[C@@]1(CO)OC21 (some centres not stated)	NOMO-1 viab 93
O=C1c2cc(O)cc(O)c2C(=O)c2c(O)cc(CO)cc21	none
Cc1ccc(C(=O)CC2(O)C(=O)N(Cc3cccc4ccccc34)c3ccccc32)o1 (configuration not stated)	none (no result: Hedgehog inh)
COc1ccc(S(=O)(=O)Nc2cc(C)cc(C)c2)cc1	NOMO-1 viab 95.6
O=C(NCCNc1ccc([N+](=O)[O-])cc1)c1ccco1	none (no result: Hedgehog inh)
O=C(CC1(O)C(=O)N(Cc2cccc3ccccc23)c2ccccc21)c1ccco1 (configuration not stated)	NOMO-1 viab 110.9 (no result: Hedgehog inh)
C[C@@H]1CCCCO[C@H](CN(C)S(=O)(=O)c2ccccc2)[C@@H](C)CN([C@H](C)CO)C(=O)c2cc(NS(C)(=O)=O)ccc2O1	none
CC1(C)CC[C@@]2(C(=O)O[C@@H]3O[C@H](CO)[C@@H](O)[C@H](O)[C@H]3O)C(C1)C1=CCC3[C@@]4(C)CC[C@@H](O[C@@H]5O[C@H](CO)[C@@H](O)[C@H](O)[C@H]5O[C@@H]5O[C@H](CO)[C@@H](O)[C@H](O)[C@H]5O)C(C)(C)C4CC[C@@]3(C)[C@]1(C)C[C@H]2O (some centres not stated)	none
C[C@@H]1CN([C@H](C)CO)C(=O)c2cc(NC(=O)CCC(F)(F)F)ccc2O[C@@H]1CN(C)Cc1ccncc1	none (no result: Hedgehog inh)
COc1ccc(NC(=O)c2ccc(N(C)S(=O)(=O)c3ccc(OC)c(OC)c3)cc2)cc1OC	none (no result: Hedgehog inh)
C[C@@H]1CN([C@@H](C)CO)C(=O)c2cc(NC(=O)CCN3CCOCC3)ccc2O[C@@H]1CN(C)Cc1ccc(Oc2ccccc2)cc1	none
COc1ccc(S(=O)(=O)N(C)C[C@H]2Oc3ccc(NC(=O)NC4CCCCC4)cc3CC(=O)N([C@@H](C)CO)C[C@H]2C)cc1	none
CSc1ccc(C2C(C(=O)c3sc(C)nc3C)C(=O)C(=O)N2Cc2cccnc2)cc1 (configuration not stated)	none (no result: Hedgehog inh)
C[C@H]1CN([C@@H](C)CO)C(=O)Cc2cc(NC(=O)Nc3ccccc3)ccc2O[C@@H]1CN(C)S(=O)(=O)c1ccc(Cl)cc1	none
C[C@H](CO)N1C[C@H](C)[C@H](CN(C)S(=O)(=O)c2cccs2)Oc2c(NC(=O)C3CC3)cccc2C1=O	Hedgehog inh 84.9
O=C(CSc1ncccn1)Nc1ccc(Cl)cc1	none (no result: Hedgehog inh)
COc1cccc2cc(C(=O)NCc3ccccn3)c(=O)oc12	none (no result: Hedgehog inh)
Cc1noc(C)c1S(=O)(=O)Nc1ccc2c(c1)CC(=O)N([C@H](C)CO)C[C@@H](C)[C@@H](CN(C)C(=O)NC(C)C)O2	none
C[C@@H]1CN([C@@H](C)CO)C(=O)Cc2cc(NS(=O)(=O)c3ccc(F)cc3)ccc2O[C@@H]1CN(C)C(=O)Nc1ccc(C(F)(F)F)cc1	none
Cc1noc(C)c1NC(=O)N(C)C[C@H]1Oc2c(NS(C)(=O)=O)cccc2C(=O)N([C@H](C)CO)C[C@@H]1C	none
CCCNc1nc(Cl)nc(NCCC)n1	none (no result: Hedgehog inh)
C[C@H]1CN([C@@H](C)CO)C(=O)c2cc(NC(=O)CCN3CCOCC3)ccc2O[C@H]1CN(C)C(=O)Nc1ccc2c(c1)OCO2	none (no result: Hedgehog inh)
C[C@H](CO)N1C[C@H](C)[C@@H](CN(C)Cc2ccc(Oc3ccccc3)cc2)Oc2ccc(NC(=O)Nc3ccccc3)cc2C1=O	NOMO-1 viab inconclusive (no result: Hedgehog inh)
C[C@H]1CN([C@@H](C)CO)C(=O)c2cc(NC(=O)C3CC3)ccc2O[C@H]1CN(C)CC1CC1	none
C[C@@H]1CN([C@@H](C)CO)C(=O)c2cc(NS(=O)(=O)c3cccs3)ccc2O[C@@H]1CN(C)Cc1ccc2c(c1)OCO2	none (no result: Hedgehog inh)
COc1ccc(NC(=O)Nc2ccc3c(c2)CC(=O)N([C@@H](C)CO)C[C@H](C)[C@H](CN(C)Cc2ccc(-c4ccccc4)cc2)O3)cc1	NOMO-1 viab 128
CSc1sc(/C(C)=N\O)c2c1/C(=N\O)CC(C)(C)C2	none (no result: Hedgehog inh)
C[C@H](CO)N1C[C@H](C)[C@@H](CN(C)Cc2ccc(Cl)c(Cl)c2)Oc2c(NC(=O)Nc3ccc(C(F)(F)F)cc3)cccc2C1=O	NOMO-1 viab 109
